Laboratory results reported in PubChem BioAssay.
Where “and” joins values, the source holds several entries; their conditions need not be identical. Identical values can stand only once. Inconclusive results are not listed. More than one record can exist for a structure, and the calls need not agree. Calls of active or inactive are those of the source. Unless noted, no stated cut-off is given here; in the data, active means inhibition above about 80%; inactive means the rest.

Assays:
[1] = viability loss in pontine glioma line – cell-based, SU-DIPG-XXV, MIPE5.0, CellTiter-Glo, qHTS, dose response (AID 1347065; cut-off not given, nearly all actives have AC50 up to about 26 µM;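 further: cells exposed to compound for 48 hours before ATP readout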); details: CellTiter-Glo ATP luminescence
[2] = sensitizers of A549 cells to miR-34 induction, primary screen, imaging, A549 dox-inducible miR-34, nuclei and caspase counts (AID 1347080;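 active means compounds whose cell count with miR-34 switched on is under 0.7 times the count with it off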); details: A549 miR-34 inducible, Hoechst nuclei count, 48 h
[3] = survival rescue of mitochondrial mutant cells in low glucose, primary screen, MELAS cybrids, Rieske KO mouse fibroblasts, CellTiter-Glo (AID 1508586;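 active means mean z-score across replicates of 1.96 or higher in either the MELAS or the Rieske mutant cell line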;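 further: z relative to plate mean and SD of compound and empty wells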)
[4] = LFS_MB_P medulloblastoma growth inhibition, cell-based, chromothripsis tumors, cisplatin or BGB combos (AID 1671449); details: LFS_MB_P medulloblastoma cells;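 further: cells exposed for 96 hours; 0% = vehicle DMSO and 100% = killing by high DMSO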
[5] = HDN33 neuroblastoma growth inhibition, cell-based, chromothripsis tumors, cisplatin or BGB combos (AID 1671450); details: HDN33 neuroblastoma cells, stronger effect = higher value;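 further: cells exposed to compound for four days; 0% = vehicle DMSO and 100% = cell killing by high DMSO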
[6] = ICB984 medulloblastoma cell growth inhibition, synergistic combos for chromothripsis tumors, cisplatin or BGB combos (AID 1671451; call rule not given here;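 further: cells exposed for 96 hours before readout; 0% = vehicle DMSO and 100% = killing by high DMSO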); details: ICB984 medulloblastoma cells, drug combinations, stronger effect = higher value
[7] = LFS_MB_1R medulloblastoma cell growth inhibition, synergistic combos for chromothripsis tumors, cisplatin or BGB combos (AID 1671452); details: LFS_MB_1R medulloblastoma cells, stronger effect = higher value;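 further: cells exposed for 96 hours before readout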
[8] = HTB85 osteosarcoma cell growth inhibition, synergistic combos for chromothripsis tumors, BGB or cisplatin IC20 combos (AID 1671453); details: HTB85 osteosarcoma cells, drug combinations, stronger effect = higher value;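 further: cells exposed for 96 hours before readout; 0% = vehicle DMSO and 100% = high DMSO killing control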
[9] = CRL2098 osteosarcoma cell growth inhibition, synergistic combos for chromothripsis tumors, BGB or cisplatin IC20 combos (AID 1671454); details: CRL2098 osteosarcoma cells, drug combinations, stronger effect = higher value;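 further: cells exposed for 96 h before readout; 0% = vehicle DMSO and 100% = killing by high DMSO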
[10] = HD-MB03 medulloblastoma cell growth inhibition, synergistic combos for chromothripsis tumors, BGB or cisplatin IC20 combos (AID 1671455; in the data active means inhibition above about 83%;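 further: 0% = vehicle DMSO and 100% = high DMSO as cytotoxic control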); details: HD-MB03 medulloblastoma cells, stronger effect = higher value
[11] = UWB1.289 ovarian carcinoma cell growth inhibition, synergistic combos for chromothripsis tumors, BGB or cisplatin combos (AID 1671456); details: UWB1.289 ovarian carcinoma cells, stronger effect = higher value;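 further: cells exposed to compound for four days; 0% = vehicle DMSO and 100% = killing by high DMSO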
[12] = LFS_MB_2R medulloblastoma cell growth inhibition, synergistic combos for chromothripsis tumors, cisplatin combos (AID 1671457); details: LFS_MB_2R medulloblastoma cells, stronger effect = higher value;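 further: cells exposed to compound for four days before readout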
[13] = MDA-MB-436 breast carcinoma cell growth inhibition, synergistic combos for chromothripsis tumors, BGB or cisplatin combos (AID 1671458; call rule not given here;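 further: cells exposed for 96 hours; 0% = vehicle DMSO and 100% = killing by high DMSO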); details: MDA-MB-436 breast carcinoma growth inhibition, drug combinations, stronger effect = higher value
[14] = UWB1.289_BRCA1 ovarian cancer growth, cell-based, BGB or cisplatin combinations (AID 1671459); details: UWB1.289 BRCA1 ovarian carcinoma, drug combinations, stronger effect = higher value
[15] = human astrocyte viability loss, single and combined drugs, cytotoxicity control for chromothriptic childhood tumor combination screen, cell-based, BGB or cisplatin IC20 combos (AID 1671460); details: Human astrocytes, drug combinations, stronger effect = higher value;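 further: cells exposed to compounds for 96 hours before viability readout; 0% = vehicle and 100% = killing control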
[16] = growth inhibition of BT084 medulloblastoma cells, cell-based, ICGC_MB145, cisplatin and BGB IC40 combos (AID 1671461); details: drug combinations, stronger effect = higher value;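 further: cells exposed to drugs for 96 hours; 0% = vehicle DMSO and 100% = high DMSO full killing control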
[17] = growth inhibition of RCMB18 medulloblastoma cells, cell-based, cisplatin and BGB IC40 combos (AID 1671462); details: stronger effect = higher value;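 further: cells exposed to compound for four days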
[18] = growth inhibition of CRL1545 osteosarcoma cells, cell-based, cisplatin and BGB IC20 combos (AID 1671464); details: stronger effect = higher value;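 further: cells exposed to compound for 96 hours before readout; 0% = vehicle DMSO and 100% = high DMSO killing control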
[19] = measured here: combination with BGB IC40, at 0.05 µM
[20] = measured here: with BGB IC20 combination, at 0.5 µM
[21] = measured here: with cisplatin IC20 combination, at 0.5 µM
[22] = measured here: combination with cisplatin, at 0.5 µM
[23] = measured here: combination with cisplatin, at 5 µM

Which AC50 [1] does the source give for `CNCc1ccc(-c2cc(-c3nc(-c4ccc(S(=O)(=O)C(C)C)cc4)cnc3N)on2)cc1` here?
The AC50 was 6.61 µM (active).

What about the fold change ([2]; stronger effect = lower value, cell number ratio, induced over uninduced) of the same compound?
Its fold change is 1.09 (inactive).

And the fold change ([2]; measured here: relative caspase fold change +Dox/-Dox)?
The fold change was 0.389.

What about the cell count ([2]; measured here: total cells with miR-34 induction, stronger effect = lower value) of the same compound?
The cell count was 2400.

And the cell count ([2]; measured here: total cells without miR-34 induction)?
The cell count was 2210.

What about the z-score ([3]; MELAS cybrid survival, CellTiter-Glo 48 h, stronger effect = higher value) of the same compound?
Its z-score is 2.18 (active).

And the z-score ([3]; Rieske KO mouse fibroblast survival, CellTiter-Glo 72 h)?
The z-score was -0.548.

What about the inhibition ([4]; at 0.5 µM, stronger effect = higher value) of the same compound?
Its inhibition is -32.1% (inactive) and 15.3% (inactive).

And the inhibition ([4]; measured here: combination with BGB IC20, at 0.005 µM)?
Its inhibition is 12.2% and -16.2%.

And the inhibition ([4]; measured here: combination with BGB IC40, at 0.005 µM)?
Its inhibition is 9.32% and -55%.

And the inhibition [4, 19]?
The inhibition was -2.44% and -42.7%.

What about the inhibition ([4]; measured here: combination with cisplatin, at 0.5 µM, stronger effect = higher value) of the same compound?
Its inhibition is -68.5% and 16.4%.

What about the inhibition ([4]; measured here: combination with cisplatin, at 5 µM, stronger effect = higher value) of the same compound?
Its inhibition is 96.1% and -3.93%.

What about the inhibition ([5]; BGB combo, at 5 µM) of the same compound?
Its inhibition is 99.9% and 91.5%.

What about the inhibition ([5]; at 0.5 µM) of the same compound?
The inhibition was 81% (active) and 55% (inactive).

What about the inhibition ([5]; cisplatin combo, at 5 µM) of the same compound?
The inhibition was 99.7% and 98.8%.

What about the inhibition [5, 20] of the same compound?
The inhibition was 74.7% and 52.8%.

And the inhibition [5, 21]?
Its inhibition is 84.9% and 61.2%.

What about the inhibition ([5]; single agent, at 5 µM) of the same compound?
Its inhibition is 99.6% and 97.3%.

What about the inhibition ([6]; BGB IC20 combo, at 0.005 µM) of the same compound?
The inhibition was 10% and -1.43%.

And the inhibition ([6]; BGB IC40 combo, at 0.005 µM)?
Its inhibition is 46.6% and 13%.

What about the inhibition ([6]; BGB IC40 combo, at 0.05 µM) of the same compound?
Its inhibition is 102%.

And the inhibition ([6]; at 0.5 µM)?
The inhibition was -9.05% (inactive) and -13.1% (inactive).

What about the inhibition ([6]; cisplatin combo, at 0.05 µM) of the same compound?
The inhibition was 102% and 103%.

And the inhibition ([6]; cisplatin combo, at 0.5 µM)?
The inhibition was -4.28% and -29.4%.

And the inhibition ([6]; cisplatin combo, at 5 µM)?
Its inhibition is 0.208% and -7.66%.

What about the inhibition ([6]; measured here: 5 uM single agent, at 5 µM) of the same compound?
The inhibition was 4.2% and -17.2%.

What about the inhibition ([7]; at 0.5 µM) of the same compound?
Its inhibition is -10.6% (inactive) and -30.6% (inactive).

And the inhibition [7, 19]?
The inhibition was -16.3% and -24.4%.

What about the inhibition [7, 22] of the same compound?
The inhibition was -6.99% and -51.5%.

And the inhibition [7, 23]?
The inhibition was 103% and 92%.

What about the inhibition ([8]; at 0.5 µM) of the same compound?
Its inhibition is 67.2% (inactive) and 53.2% (inactive).

And the inhibition ([8]; measured here: with BGB IC20, at 0.5 µM)?
The inhibition was 67.9% and 66.3%.

What about the inhibition ([8]; measured here: with BGB IC20, at 5 µM) of the same compound?
The inhibition was 99.8% and 98.3%.

What about the inhibition ([8]; measured here: with cisplatin IC20, at 0.5 µM) of the same compound?
The inhibition was 78.5% and 60.7%.

And the inhibition ([8]; measured here: with cisplatin IC20, at 5 µM)?
Its inhibition is 99.8% and 88.8%.

And the inhibition ([8]; single agent, at 5 µM)?
The inhibition was 99.8% and 79%.

What about the inhibition ([9]; at 0.5 µM) of the same compound?
The inhibition was 45.2% (inactive) and 30% (inactive).

What about the inhibition ([9]; measured here: combination with BGB at IC20, at 0.5 µM) of the same compound?
Its inhibition is 27% and 27.5%.

And the inhibition ([9]; measured here: combination with cisplatin at IC20, at 0.5 µM)?
Its inhibition is 60.9% and 31.3%.

What about the inhibition ([10]; at 0.5 µM) of the same compound?
The inhibition was 87.3% (active) and 58.6% (inactive).

What about the inhibition ([10]; measured here: combo with BGB at IC20, at 0.5 µM) of the same compound?
The inhibition was 82.9% and 61.6%.

And the inhibition ([10]; measured here: combo with cisplatin at IC20, at 0.5 µM)?
Its inhibition is 96.2% and 87.4%.

What about the inhibition ([11]; at 0.5 µM) of the same compound?
Its inhibition is 83% (active) and 72.2% (inactive).

And the inhibition ([11]; measured here: inhibition with BGB combination, at 0.05 µM)?
Its inhibition is 7.96% and -9.18%.

What about the inhibition ([11]; measured here: inhibition with cisplatin combination, at 0.05 µM) of the same compound?
The inhibition was 41.3% and 1.85%.

And the inhibition ([12]; at 0.5 µM)?
Its inhibition is 13.8% (inactive) and -20% (inactive).

What about the inhibition [12, 22] of the same compound?
The inhibition was 29.2% and -5.7%.

And the inhibition [12, 23]?
The inhibition was 104% and 53.6%.

And the inhibition ([13]; at 0.5 µM)?
The inhibition was 55.5% (inactive) and 36% (inactive).

What about the inhibition ([13]; measured here: BGB combination, at 0.5 µM) of the same compound?
The inhibition was 34.5% and 11.4%.

And the inhibition ([13]; measured here: BGB combination, at 5 µM)?
The inhibition was 82.1% and 63.6%.

And the inhibition ([13]; measured here: cisplatin combination, at 0.5 µM)?
Its inhibition is 76.4% and 54%.

What about the inhibition ([13]; measured here: cisplatin combination, at 5 µM) of the same compound?
Its inhibition is 109% and 82.4%.

What about the inhibition ([14]; BGB combination, concentration series, at 5 µM) of the same compound?
The inhibition was 101% and 97.7%.

And the inhibition ([14]; at 0.5 µM)?
The inhibition was 90.3% (active) and 82.2% (active).

What about the inhibition ([14]; cisplatin combination, concentration series, at 5 µM) of the same compound?
Its inhibition is 84.8% and 106%.

And the inhibition ([15]; at 0.5 µM)?
Its inhibition is -32% (inactive) and -35.2% (inactive).

And the inhibition ([15]; measured here: combo with BGB IC20, at 0.5 µM)?
Its inhibition is -34.1% and -25.6%.

What about the inhibition ([15]; measured here: combo with cisplatin IC20, at 0.5 µM) of the same compound?
Its inhibition is -44.2% and -41.4%.

What about the inhibition ([16]; at 0.5 µM) of the same compound?
Its inhibition is 29.8% (inactive) and 12.8% (inactive).

And the inhibition ([16]; cisplatin combination, at 0.5 µM)?
Its inhibition is 27.7% and 16.2%.

What about the inhibition ([16]; cisplatin combination, at 5 µM) of the same compound?
The inhibition was 109% and 105%.

What about the inhibition ([16]; measured here: BGB IC40 combination 0.05 uM, at 0.05 µM) of the same compound?
The inhibition was -22.6% and -25.3%.

What about the inhibition ([16]; single agent, at 5 µM) of the same compound?
Its inhibition is 107% and 108%.

And the inhibition ([17]; at 0.5 µM)?
The inhibition was 31.8% (inactive) and 0.94% (inactive).

And the inhibition ([17]; cisplatin combo, at 5 µM)?
Its inhibition is 104% and 103%.

What about the inhibition ([17]; measured here: BGB IC40 combination, at 0.05 µM) of the same compound?
Its inhibition is 11.9% and -20.4%.

What about the inhibition [17, 22] of the same compound?
The inhibition was 38.1% and -11.6%.

What about the inhibition ([17]; single agent, at 5 µM) of the same compound?
Its inhibition is 101%.

And the inhibition ([18]; at 0.5 µM)?
Its inhibition is 95% (active) and 91% (active).

And the inhibition [18, 20]?
Its inhibition is 91.2% and 85.8%.

And the inhibition [18, 21]?
Its inhibition is 96.8% and 93.6%.

What about the inhibition ([18]; single agent, at 0.05 µM) of the same compound?
The inhibition was 35.3% and -10.3%.

And the inhibition ([18]; single agent, at 5 µM)?
Its inhibition is 99.8% and 99.5%.
